# Measurements: PubChem BioAssay (NCATS)
# Inconclusive results are not listed. The source made the active and inactive calls. Calls come from the whole dose curve; as a rule, active = well fitted curve in the direction sought with a large enough effect; inconclusive = small, poorly fitted or top-dose-only effect, or another doubt; inactive = no such curve, though single readings can be large; an effect the other way counts as inactive or inconclusive.
# What was measured:
# [1] = qHTS of pediatric cancer cell lines to identify multiple opportunities for drug repurposing: Confirmatory screen for BT-37 cells (AID 1347117); note: nearly all actives have a fitted effect of over 55% in size; note: potency is the fitted concentration of half-maximal effect
# Summary of the method: (§1)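 Cells (500-1,000/well) in growth media were settled 5 h at 37 degrees C, then given compounds for 48 h. Viability was read as CellTiter-Glo luminescence. Primary runs used MIPE at 11 points (0.78 nM-46 µM) and NPC at 8 points (0.59 nM-46 µM); follow-ups used 11 points.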
# [2] = qHTS of pediatric cancer cell lines to identify multiple opportunities for drug repurposing: Confirmatory screen for TC32 cells (AID 1347118);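 note: potency is the fitted concentration of half-maximal effect; cells exposed to compound for 48 h before the read; nearly all actives have a fitted effect of over 65% in size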
# Summary of the method: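 Measured quantity: luminescence from CellTiter-Glo, reflecting metabolically active TC32 cells following 48 h of compound. Curves came straight from multi-point titrations, with 8 or 11 points in primary and 11 in confirmatory screening.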
# [3] = qHTS of pediatric cancer cell lines to identify multiple opportunities for drug repurposing: Confirmatory screen for MG 63 (6-TG R) cells (AID 1347119); note: nearly all actives have a fitted effect of over 55% in size; note: potency is the fitted concentration of half-maximal effect
# Summary of the method: as §1
# [4] = qHTS of pediatric cancer cell lines to identify multiple opportunities for drug repurposing: Confirmatory screen for Rh18 cells (AID 1347125); note: nearly all actives have a fitted effect of over 55% in size; note: potency is the fitted concentration of half-maximal effect
# Summary of the method: as §1
# [5] = qHTS of pediatric cancer cell lines to identify multiple opportunities for drug repurposing: Confirmatory screen for Rh30 cells (AID 1347126); note: nearly all actives have a fitted effect of over 55% in size; note: potency is the fitted concentration of half-maximal effect
# Summary of the method: as §1
# [6] = qHTS of pediatric cancer cell lines to identify multiple opportunities for drug repurposing: Confirmatory screen for Saos-2 cells (AID 1347127); note: nearly all actives have a fitted effect of over 60% in size; note: potency is the fitted concentration of half-maximal effect
# Summary of the method: as §1
# [7] = qHTS of pediatric cancer cell lines to identify multiple opportunities for drug repurposing: Confirmatory screen for OHS-50 cells (AID 1347128); note: potency is the fitted concentration of half-maximal effect
# Summary of the method: as §1
# [8] = qHTS of pediatric cancer cell lines to identify multiple opportunities for drug repurposing: Confirmatory screen for SK-N-SH cells (AID 1347129);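 note: cells exposed to compound for 48 h before viability read; nearly all actives have a fitted effect of over 60% in size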; note: potency is the fitted concentration of half-maximal effect
# Summary of the method: as §1
# [9] = qHTS of pediatric cancer cell lines to identify multiple opportunities for drug repurposing: Confirmatory screen for control Hh wild type fibroblast cells (AID 1347121); note: nearly all actives have a fitted effect of over 70% in size
# Summary of the method: as §1
# [10] = qHTS of pediatric cancer cell lines to identify multiple opportunities for drug repurposing: Confirmatory screen for U-2 OS cells (AID 1347122); note: nearly all actives have a fitted effect of over 65% in size; note: potency is the fitted concentration of half-maximal effect
# Summary of the method: as §1
# [11] = qHTS of pediatric cancer cell lines to identify multiple opportunities for drug repurposing: Confirmatory screen for Rh41 cells (AID 1347123);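 note: 48 h compound exposure; nearly all actives have a fitted effect of over 60% in size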; note: potency is the fitted concentration of half-maximal effect
# Summary of the method: as §1
# [12] = qHTS of pediatric cancer cell lines to identify multiple opportunities for drug repurposing: Confirmatory screen for RD cells (AID 1347124);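 note: cells exposed to compound for 48 h before viability readout; nearly all actives have a fitted effect of over 65% in size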; note: potency is the fitted concentration of half-maximal effect
# Summary of the method: as §1
# [13] = tested on: Zika virus NS2B-NS3 protease; assay: Primary screen GU AMC qHTS for Zika virus inhibitors (AID 1347154); note: nearly all actives have a fitted effect of over 70% in size; note: potency is the fitted concentration of half-maximal effect
# Summary of the method: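 Unlinked Zika NS2B hydrophilic domain/NS3 protease domain noncovalent complex (25 nM final) in 10 mM Tris-HCl pH 8.0, 0.01% Tween 20, with AMC peptide substrate. Fluorescence (ex 340, em 450 nm) change over 15 min, room temperature; percent inhibition fitted to 4-parameter Hill equation.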
# [14] = qHTS of pediatric cancer cell lines to identify multiple opportunities for drug repurposing: Confirmatory screen for SJ-GBM2 cells (AID 1347116); note: nearly all actives have a fitted effect of over 60% in size
# Summary of the method: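 Viability measured as metabolically active cells via CellTiter-Glo luminescence following 48 hours of compound exposure, 11-point dilutions in confirmatory testing. 500-1,000 cells/well plated 5 hours before dosing; controls were DMSO and 2.3 µM bortezomib.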
# Furin (Homo sapiens) = Furin (Homo sapiens) (UniProt P09958); assay: Furin counterscreen qHTS for Zika virus inhibitors (AID 1347149); note: nearly all actives have a fitted effect of over 70% in size; note: potency is the fitted concentration of half-maximal effect
# Summary of the method: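 Fluorogenic cleavage of BOC-RVRR-AMC (2 microM final, Km ~15 µM) was monitored (ex 340, em 450 nm) at 37C after 15 min RT preincubation of 5 nM furin with compounds in HEPES pH 7.0 buffer with CaCl2 and Triton X-100. Percent inhibition was fitted to a 4-parameter Hill curve.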
# [15] = tested on: Zika virus NS2B-NS3 protease (linked construct); assay: Confirmatory screen NINDS AMC qHTS for Zika virus inhibitors (AID 1347152); note: potency is the fitted concentration of half-maximal effect; nearly all actives have a fitted effect of over 70% in size
# Summary of the method: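 In this dose-response qHTS, AMC release from 10 microM Bz-Nle-KRR-AMC by 1 nM linked protease is measured over 15 minutes (about 20% conversion) at pH 8.0. Percent inhibition is fitted to a 4-parameter Hill curve.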
# [16] = Confirmatory screen GU Rhodamine qHTS for Zika virus inhibitors qHTS (AID 1347157)
# Summary of the method: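 Unlinked NS2B/NS3, 25 nM; Rhod110 peptide, 1.5 microM; compounds, up to 114 microM. Reaction run 15 min at RT in 10 mM Tris-HCl pH 8.0, 0.01% Tween 20; kinetic fluorescence change fitted with a 4-parameter Hill model.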
# [17] = tested on: Zika virus NS2B-NS3 protease (unlinked complex); assay: Confirmatory screen GU AMC qHTS for Zika virus inhibitors (AID 1347153); note: nearly all actives have a fitted effect of over 70% in size; note: potency is the fitted concentration of half-maximal effect
# Summary of the method: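 Unlinked enzyme 25 nM, Tris pH 8.0/0.01% Tween 20; cpd 15 min RT, dark; + AMC substrate 10 µM (Km 18.3 µM); 340/450 nm read at t0 and 15 min; % inhibition → 4-param fit.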
# Furin (Homo sapiens), sequence (P09958 whole entry, looked up): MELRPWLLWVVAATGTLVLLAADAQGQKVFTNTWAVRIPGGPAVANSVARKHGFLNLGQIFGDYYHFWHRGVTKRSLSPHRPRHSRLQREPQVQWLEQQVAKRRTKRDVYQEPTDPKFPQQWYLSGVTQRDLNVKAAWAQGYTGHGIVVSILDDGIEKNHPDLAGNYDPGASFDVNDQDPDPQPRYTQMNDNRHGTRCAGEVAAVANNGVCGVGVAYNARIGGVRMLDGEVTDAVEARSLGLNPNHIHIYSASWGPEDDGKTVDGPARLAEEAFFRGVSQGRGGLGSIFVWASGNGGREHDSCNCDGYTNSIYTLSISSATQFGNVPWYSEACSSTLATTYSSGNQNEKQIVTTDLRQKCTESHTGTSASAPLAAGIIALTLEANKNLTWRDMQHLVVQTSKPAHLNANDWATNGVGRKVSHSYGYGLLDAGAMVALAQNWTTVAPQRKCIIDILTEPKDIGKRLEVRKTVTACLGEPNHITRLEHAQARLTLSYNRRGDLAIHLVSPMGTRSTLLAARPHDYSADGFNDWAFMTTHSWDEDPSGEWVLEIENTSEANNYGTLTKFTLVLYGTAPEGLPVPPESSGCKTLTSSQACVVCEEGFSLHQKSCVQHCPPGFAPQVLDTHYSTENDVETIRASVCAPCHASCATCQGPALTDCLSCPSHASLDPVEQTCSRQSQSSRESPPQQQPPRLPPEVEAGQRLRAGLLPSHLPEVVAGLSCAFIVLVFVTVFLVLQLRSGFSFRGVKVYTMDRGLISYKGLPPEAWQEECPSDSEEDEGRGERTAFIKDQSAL
smiles,measurement,setting,value
CC[C@@]1(O)C(=O)OCc2c1cc1n(c2=O)Cc2cc3cc(O)ccc3nc2-1,Potency,[1],0.0208 µM (active)
same,Potency,[2],0.0131 µM (active)
same,Potency,[3],0.0657 µM (active)
same,Potency,[4],0.657 µM (active)
same,Potency,[5],0.585 µM (active)
same,Potency,[6],0.0465 µM (active)
same,Potency,[7],0.0928 µM (active)
same,Potency,[8],1.87 µM (active)
CC1(C)O[C@@H]2C[C@@H]3[C@H]4C[C@@H](F)C5=CC(=O)C=C[C@]5(C)[C@@]4(F)[C@@H](O)C[C@]3(C)[C@]2(C(=O)CO)O1,Potency,[1],0.0827 µM (active)
same,Potency,[2],0.369 µM (active)
same,Potency,[3],2.61 µM (active)
same,Potency,[9],inactive
same,Potency,[10],1.31 µM (active)
same,Potency,[11],0.585 µM (active)
same,Potency,[12],8.27 µM (active)
same,Potency,[4],inactive
same,Potency,[5],inactive
same,Potency,[6],0.117 µM (active)
same,Potency,[7],0.0827 µM (active)
same,Potency,[13],inactive
O=C(Cc1ccc(-c2ccc(OCCN3CCOCC3)cc2)cn1)NCc1ccccc1,Potency,[1],0.147 µM (active)
same,Potency,[2],0.117 µM (active)
same,Potency,[10],0.369 µM (active)
same,Potency,[11],0.0928 µM (active)
same,Potency,[4],inactive
same,Potency,[5],inactive
COc1cc(Nc2ncc(F)c(Nc3ccc4c(n3)N(COP(=O)(O)O)C(=O)C(C)(C)O4)n2)cc(OC)c1OC,Potency,[1],10.4 µM (active)
same,Potency,[2],5.85 µM (active)
same,Potency,[10],4.14 µM (active)
same,Potency,[11],3.29 µM (active)
same,Potency,[12],16.5 µM (active)
same,Potency,[5],2.33 µM (active)
same,Potency,[6],7.37 µM (active)
same,Potency,[7],5.22 µM (active)
same,Potency,[8],2.35 µM (active)
CN1CCN(c2cc(C(=O)Nc3ccc4c(c3)-c3c(c(C(N)=O)nn3-c3ccc(F)cc3)CC4)c(Cl)cn2)CC1,Potency,[1],20.8 µM (active)
same,Potency,[2],20.8 µM (active)
same,Potency,[11],14.7 µM (active)
same,Potency,[4],26.1 µM (active)
same,Potency,[5],0.465 µM (active)
same,Potency,[7],23.3 µM (active)
same,Potency,[8],20.9 µM (active)
CCc1c2c(nc3ccc(O)cc13)-c1cc3c(c(=O)n1C2)COC(=O)[C@]3(O)CC,Potency,[14],inactive
same,Potency,[9],inactive
same,Potency,[10],3.69 µM (active)
same,Potency,[11],0.261 µM (active)
same,Potency,[5],1.47 µM (active)
same,Potency,[6],inactive
same,Potency,[7],inactive
same,Potency,[8],3.32 µM (active)
CN1c2cc(O)c(N=NC(N)=O)cc2CC1S(=O)(=O)O (stereo unspecified),Potency,[13],inactive
CN1CCC(CNc2ccc3ncc(-c4cccc(OC(F)(F)F)c4)n3n2)CC1,Potency,Furin (Homo sapiens),21.5 µM (active)
same,Potency,[15],27.1 µM (active)
same,Potency,[13],24.1 µM (active)
O=C(O)C1(Cc2cccc(Nc3nccs3)n2)CCC(Oc2cccc(Cl)c2F)CC1 (stereo unspecified),Potency,Furin (Homo sapiens),inactive
same,Potency,[16],6.98 µM (active)
Cc1cc(CN2CCN(c3c(Br)cnc4nc(-c5ccc(N6CCN(C)CC6)cc5)[nH]c34)CC2)no1,Potency,Furin (Homo sapiens),24.1 µM (active)
same,Potency,[15],34.1 µM (active)
same,Potency,[13],24.1 µM (active)
O=C(C=Cc1cccnc1)NCCCCC1CCN(C(=O)c2ccccc2)CC1,Potency,[1],inactive
same,Potency,[3],inactive
same,Potency,[10],inactive
same,Potency,[11],inactive
same,Potency,[4],inactive
same,Potency,[5],inactive
same,Potency,[7],inactive
same,Potency,[8],inactive
same,Potency,[13],inactive
CCN(CC)CCCCNc1ncc2cc(-c3cc(OC)cc(OC)c3)c(NC(=O)NC(C)(C)C)nc2n1,Potency,Furin (Homo sapiens),24.1 µM (active)
same,Potency,[17],inactive
same,Potency,[13],21.5 µM (active)
CN(C)CC(C)(C)CNc1nn2c(-c3ccccc3)nnc2cc1C1CCC1,Potency,[2],18.5 µM (active)
same,Potency,[3],inactive
same,Potency,[12],inactive
same,Potency,[4],inactive
same,Potency,[6],inactive
same,Potency,[7],inactive
same,Potency,[8],inactive
same,Potency,[13],inactive
O=C(Nc1cn[nH]c1-c1nc2ccc(CN3CCOCC3)cc2[nH]1)NC1CC1,Potency,[1],inactive
same,Potency,[3],inactive
same,Potency,[9],inactive
same,Potency,[10],inactive
same,Potency,[11],inactive
same,Potency,[12],inactive
same,Potency,[4],inactive
same,Potency,[5],inactive
same,Potency,[6],inactive
same,Potency,[7],inactive
same,Potency,[8],inactive
same,Potency,[13],inactive
COc1cc(C(=O)NS(=O)(=O)c2ccccc2C)ccc1Cc1cn(C)c2ccc(NC(=O)OC3CCCC3)cc12,Potency,[15],9.61 µM (active)
same,Potency,[17],17.1 µM (active)
Nc1cc(C(F)(F)F)c(-c2cc(N3CCOCC3)nc(N3CCOCC3)n2)cn1,Potency,[2],4.14 µM (active)
same,Potency,[10],5.22 µM (active)
same,Potency,[11],5.85 µM (active)
same,Potency,[5],4.14 µM (active)
same,Potency,[8],4.69 µM (active)
same,Potency,[13],inactive
CNC(=O)c1ccc(-c2cnc3ncc(Cc4ccc5ncccc5c4)n3n2)cc1F,Potency,[13],inactive
Nc1ccn([C@@H]2O[C@H](CO)[C@H](O)C2(F)F)c(=O)n1,Potency,[1],0.0074 µM (active)
same,Potency,[3],2.33 µM (active)
same,Potency,[10],inactive
same,Potency,[11],0.0522 µM (active)
same,Potency,[4],2.93 µM (active)
same,Potency,[5],5.85 µM (active)
same,Potency,[8],inactive
same,Potency,[13],inactive
Cc1cc(Nc2cc(N3CCN(C)CC3)nc(Sc3ccc(NC(=O)C4CC4)cc3)n2)n[nH]1,Potency,[2],0.0928 µM (active)
same,Potency,[9],inactive
same,Potency,[10],9.27 µM (active)
same,Potency,[11],9.27 µM (active)
same,Potency,[5],5.85 µM (active)
same,Potency,[6],16.5 µM (active)
same,Potency,[7],9.27 µM (active)
same,Potency,[8],11.8 µM (active)
same,Potency,[13],inactive
CN(c1ncccc1CNc1nc(Nc2ccc3c(c2)CC(=O)N3)ncc1C(F)(F)F)S(C)(=O)=O,Potency,[1],7.37 µM (active)
same,Potency,[9],inactive
same,Potency,[10],7.37 µM (active)
same,Potency,[11],3.69 µM (active)
same,Potency,[4],inactive
same,Potency,[6],8.27 µM (active)
same,Potency,[7],5.85 µM (active)
same,Potency,[8],3.72 µM (active)
Cc1ccc(C(=O)Nc2ccc(CN3CCN(C)CC3)c(C(F)(F)F)c2)cc1C#Cc1cnc2cccnn12,Potency,[2],0.0037 µM (active)
same,Potency,[3],inactive
same,Potency,[9],inactive
same,Potency,[10],2.93 µM (active)
same,Potency,[11],0.585 µM (active)
same,Potency,[12],20.8 µM (active)
same,Potency,[4],10.4 µM (active)
same,Potency,[5],5.22 µM (active)
same,Potency,[7],inactive
same,Potency,[8],1.48 µM (active)
same,Potency,[13],34.1 µM (active)
